Hits are enriched below; roughly 1.9% of the tested compounds scored in any of these assays.
dFosB act-1 = activators of mouse delta FosB homodimer; activation, % at 25 µM; P13346; AID 493131; actives 0.99% (n = 340,000); purified delta FosB, TAMRA-CDK5 oligo fluorescence polarization; percent of positive-control signal above neutral wells;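 active means mean activation above about 17%, with every replicate also reaching it, limit read from the data, passing the limit was not always enough; inconclusive means only one of the two conditions met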
Neddylation inh = inhibitors of human cullin neddylation | P61081+Q13564 | TR-FRET cullin neddylation, biochemical | inhibition, % at 25 µM | actives 0.58% (n = 360,000); in the data active means inhibition above about 36%
Target sequence (P61081 whole entry, looked up): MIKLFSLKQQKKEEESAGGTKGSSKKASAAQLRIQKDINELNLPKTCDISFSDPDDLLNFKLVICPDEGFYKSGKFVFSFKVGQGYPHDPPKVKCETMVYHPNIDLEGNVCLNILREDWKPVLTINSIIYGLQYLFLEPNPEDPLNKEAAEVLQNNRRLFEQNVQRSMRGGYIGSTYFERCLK
Target sequence (Q13564 whole entry, looked up): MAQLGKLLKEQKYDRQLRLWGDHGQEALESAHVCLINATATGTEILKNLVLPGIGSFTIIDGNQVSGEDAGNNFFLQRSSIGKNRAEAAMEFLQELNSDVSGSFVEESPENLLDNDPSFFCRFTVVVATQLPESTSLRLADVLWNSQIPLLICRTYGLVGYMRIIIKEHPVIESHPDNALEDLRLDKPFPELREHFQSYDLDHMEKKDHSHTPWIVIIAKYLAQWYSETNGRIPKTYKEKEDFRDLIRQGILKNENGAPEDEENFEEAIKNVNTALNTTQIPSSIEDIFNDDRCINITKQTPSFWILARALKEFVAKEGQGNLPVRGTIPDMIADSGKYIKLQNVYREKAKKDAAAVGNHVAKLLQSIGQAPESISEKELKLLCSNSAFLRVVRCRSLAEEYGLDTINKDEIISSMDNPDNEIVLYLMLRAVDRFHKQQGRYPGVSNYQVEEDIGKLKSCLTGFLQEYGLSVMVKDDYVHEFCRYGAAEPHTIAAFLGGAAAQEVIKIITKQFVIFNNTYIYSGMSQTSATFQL
A1 inh = inhibitors of the anti-apoptotic protein A1, read as caspase activation. caspase activation, % (no concentration beside the values). actives 0.066% (n = 330,000). MEF A1-2A-BIM cells, Caspase-Glo 3/7 luminescence, 3 h; percent of clofoctol response, vehicle zero;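 active means over half of replicate activation scores above 10%, or exactly half above 10 with the replicate mean above 10; inconclusive means replicate mean below 10 yet half the replicates above 10; inactive means over half of replicates below 10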
INS-1E GSIS act = GLuc luminescence reporter in INS-1E cells, primary screen for activators of glucose-dependent secretion of insulin. actives 0.61% (n = 370,000). activation, % at 16.6 µM. INS-1E GLuc reporter insulin secretion, 2-3 h;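 active means lowest replicate activation of at least 40%, so every replicate reaches that level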;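 further: 0% = median of neutral control wells and 100% = median of IBMX positive control wells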
Vif inh = HIV Vif inhibition; inhibition, % at 7.49 µM; HEK293T cells, Vif self-association by quenched fluorescence, imaging, 24 h; actives 0.35% (n = 340,000); in the data active means inhibition above about 50%, passing the limit was not always enough; inconclusive means no clear call, values can overlap the other calls; inactive means below about 31%
dFosB act-2 = delta FosB (mouse) homodimer activation; shares compounds with dFosB act-1; purified delta FosB, TAMRA-CDK5 oligo fluorescence polarization; normalised: neutral wells 0, positive control 100; activation, % at 24.9 µM; 2,400 tested, under 10 active; AID 588690;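 active means highest replicate activation at or above 34% and every replicate reaching that threshold; inconclusive means meets only one of the two criteria; inactive means meets neither criterion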;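 further: higher polarization means more probe DNA bound by delta FosB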
Active calls of the source: *; i = inactive; u = inconclusive; x = no result given.

SMILES | dFosB act-1 | Neddylation inh | A1 inh | INS-1E GSIS act | Vif inh | dFosB act-2
O=C(COC(=O)c1n[nH]c(=O)c2ccccc12)NC1CCCCC1 | 50* | -17 | 0 | 1 | 1 | 1
C[C@H]1CCCCO[C@@H](CN(C)C)[C@@H](C)CN([C@@H](C)CO)C(=O)c2cc(NC(=O)CCCN(C)C)ccc2O1 | x | x | x | 16 | x | x
C[C@@H](NC(=O)C[C@H]1C[C@@H]2c3cc(NS(C)(=O)=O)ccc3O[C@@H]2[C@H](CO)O1)c1ccccc1 | x | x | x | 9 | x | x
N#C/C(=C/c1ccc(F)cc1)c1nnc(NC(=O)c2ccccc2)s1 | 21* | x | 0 | 12 | 0 | -6
COC(=O)C[C@H]1CC[C@H]2[C@H](COc3ccc(NC(=O)Nc4cccc(Cl)c4)cc3C(=O)N2C)O1 | x | x | x | -8 | x | x
COc1cccc(C(=O)Nc2nnc(-c3ccc(Cl)cc3)o2)c1 | 23* | 9 | 0 | 4 | x | -2
Cc1noc(C)c1S(=O)(=O)Nc1ccc2c(c1)C(=O)N([C@H](C)CO)C[C@@H](C)[C@H](CN(C)C(=O)c1ccccc1)OCCCC[C@@H](C)O2 | x | x | x | 4 | x | x
C=CCOc1ccc(CN(C)CC(O)COc2cccc3ccccc23)cc1 (stereo not drawn) | 19* | -1 | 0 | 4 | 10 | 2
O=C(Cn1cnc2c(nnn2Cc2ccc(F)cc2)c1=O)Nc1ccc2c(c1)OCCO2 | 27* | 6 | 2 | 1 | 4 | 0
COc1ccc(COc2cc(-c3cccc(OC)c3)nc3ccc(NC(=O)c4cccnc4)cc23)cc1 | 19* | 33 | 0 | -3 | -5 | 0
COc1cc(OC)cc(-c2nnc(NC(=O)c3ccc4c(c3)OCCO4)o2)c1 | 26* | 21 | -1 | 5 | -4 | -8
CC(O)CSc1nc2c(c(=O)[nH]c(=O)n2C)n1Cc1ccccc1Cl (stereo not drawn) | 4 | 15 | 0 | 22 | 4 | x
COC(=O)c1cc(NC(=O)c2ccc(Cn3cc(Cl)cn3)o2)cc(C(=O)OC)c1 | 21* | 4 | 0 | x | -8 | -1
O=c1c2ccc(Cl)cc2[nH]c(=S)n1Cc1cccnc1 | 20* | -88 | x | x | 16 | 6
CC(CCc1ccco1)NC(=O)CCc1nnc2ccc(NCc3ccccc3Cl)nn12 (stereo not drawn) | 22* | 4 | -1 | 0 | 3 | 0
Cc1noc(C)c1NC(=O)N(C)C[C@@H]1OCCCC[C@H](C)Oc2ccc(N(C)C)cc2C(=O)N([C@H](C)CO)C[C@@H]1C | x | x | x | -11 | x | x
Cc1cc(-c2nc3ncccc3o2)ccc1NC(=O)CC(C)C | -10 | x | -1 | x | x | x
Cc1ccc2nc3c(c(N)c2c1)CCN3C | 18* | -27 | -3 | 24 | -10 | 0
Cc1ccc(S(=O)(=O)N[C@H]2CC[C@@H](CC(=O)N3CCc4ccccc4C3)O[C@@H]2CO)cc1 | x | x | x | -7 | x | x
COc1ccc(NC(=O)Nc2ccc3c(c2)C(=O)N([C@@H](C)CO)C[C@@H](C)[C@@H](CN(C)C(=O)CCC(F)(F)F)OCCCC[C@H](C)O3)cc1 | x | x | x | 9 | x | x
CC1(C)CC(=O)c2cc(OCC(=O)N3CCCCCC3)ccc2O1 | -3 | x | -1 | x | 18 | x
Cc1c(Cl)cccc1NC(=O)Cn1nnc(C(=O)NCc2cccs2)c1N | 39* | 3 | 0 | 29 | -4 | -3
O=C1N[C@@H](c2ccccc2)COCc2cn(nn2)CC[C@H]1Cc1ccc(-c2ccccc2)cc1 | x | x | x | -4 | x | x
O=C(NCC(=O)N(c1ccc2c(c1)OCO2)C(C(=O)NC1CCCC1)c1cccs1)c1ccco1 (stereo not drawn) | 50* | -4 | 0 | x | 4 | 2
C[C@H](NC(=O)C[C@@H]1C=C[C@@H](NC(=O)Nc2ccc3c(c2)OCO3)[C@H](CO)O1)c1ccccc1 | x | x | x | 0 | x | x
SMILES | dFosB act-1 | Neddylation inh | A1 inh | INS-1E GSIS act | Vif inh | dFosB act-2
Oc1ccc(Cl)cc1-c1cc(-c2cccc(Br)c2)n[nH]1 | 46* | 12 | 0 | x | -3 | -1
CN(CC(=O)Nc1c(Cl)cccc1Cl)C(=O)CNC(=O)c1sc2ccccc2c1Cl | 35* | -127 | x | 0 | -2 | -2
CC(C)Sc1nc2c(cnn2-c2ccccc2)c(=O)[nH]1 | 11 | 3 | 0 | 9 | -7 | x
COc1cc(/C=N/n2nnnc2N)ccc1O | 4 | 19 | 0 | x | 2 | x
COc1cccc(Nc2nc(NCC3CCCO3)c3ccccc3n2)c1 (stereo not drawn) | -6 | x | 0 | x | -29 | x
O=C1C(Cl)=C(Nc2ccccc2)C(=O)c2ccccc21 | -4 | 0 | -1 | 35 | 12 | x
NC1=NC2(CCC(c3ccccc3)CC2)n2c(nc3ccccc32)N1 (stereo not drawn) | 34* | 8 | 1 | x | x | 2
O=C(CCc1nc2ccccc2c(=O)[nH]1)NCCN1C(=O)S/C(=C\c2ccc(OC(F)F)cc2)C1=O | 47* | -31 | x | 9 | -1 | -8
O=C(c1ccc(F)cc1)N1CCN(c2ccccn2)CC1 | 8 | 1 | -1 | 2 | 5 | x
O=C(CC1CC1)N1CC2(C1)[C@@H](c1ccccc1)[C@H](CO)N2C(=O)c1cccnc1 | x | x | x | 5 | x | x
NS(=O)(=O)c1ccc(CCNC(=O)c2cc(-c3ccc(Br)cc3)nc3ccccc23)cc1 | 79* | -76 | 1 | -19 | x | 0
CCOC(=O)C1=C(C)Nc2nc3ccccc3n2C1c1ccc(O)cc1 (stereo not drawn) | 0 | 29 | 1 | 11 | -6 | x
Cc1ccccc1NC(=O)CSc1nnc(NC(=O)c2ccco2)s1 | 39* | 11 | -1 | 6 | 12 | 0
CCOc1cc(/C=N/NC(=O)C(=O)NCc2ccc3c(c2)OCO3)ccc1OCC(=O)N1CCOCC1 | 20* | -5 | 0 | 8 | -6 | 0
O=C(N[C@H]1CC[C@H](CCNC(=O)C2CCCCC2)O[C@@H]1CO)c1ccncc1 | x | x | x | 10 | x | x
CNc1nc(Nc2ccc(C(C)=O)cc2)nc(OC(C(F)(F)F)C(F)(F)F)n1 | 44* | -25 | 0 | x | 0 | -1
O=C(NC(=S)Nc1ccc2oc(=O)ccc2c1)c1cccc(Cl)c1 | 88* | -1 | 1 | 2 | -4 | 0
CSc1ccc(/C=C/C(=O)OCC(=O)c2ccc[nH]2)cc1 | 22* | x | -2 | 3 | 7 | -2
O=C(COC(=O)/C=C/c1cccc(C(F)(F)F)c1)NC(=O)NCc1ccccc1 | 24* | -1 | x | 0 | 12 | 2
O=C(NCc1ccccc1F)[C@H]1N[C@H]2c3ccc(-c4ccccc4F)c(=O)n3C[C@H]2[C@@H]1CO | x | x | x | -2 | x | x

Assay outcomes from PubChem.
